From the supplement of paper PMC10646978 come the findings set out here.

Molecules are shown by their SMILES. ± gives the standard deviation.

Holding throughout (conditions): modulator concentration 10 µM
Test [1] has as its system RAW-Dual (murine macrophage reporter line). Description: NF-kB reporter (SEAP) activity fold change vs agonist alone; higher = enhanced NF-kB activity. A digest of the protocol: (§1)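 RAW-Dual murine macrophage reporter cells were seeded at 50 000 per well in 384-well plates and pre-incubated 1 hour at 37 °C with compound pin-transferred to 10 μM final. After 1 hour, a PRR agonist was added and cells incubated overnight. Supernatant NF-κB (SEAP, QUANTI-Blue, 620 nm absorbance) and IRF (Lucia luciferase, QUANTI-Luc, luminescence) signals were divided by the mean agonist-only control on the same plate to give fold change. Two replicate plates were averaged, with errors by propagation.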

The test system is the same in test [2]. The test can be described thus: IRF reporter (Lucia luciferase) activity fold change vs agonist alone; higher = enhanced IRF activity. A digest of the protocol:
as §1

For test [3] the test system is unchanged. Description: viability score (confluency relative to resting cells, overnight) (fraction); higher = more viable, active = viable (0.7 or more). In outline: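 Overnight exposure to 10 μM final compound was carried out on RAW-Dual macrophages in 384-well plates. IncuCyte software generated two confluency masks over all wells imaged with IncuCyte. The viability score gives confluency in relation to resting cells. A compound met the cutoff if each mask exceeded 70% of resting cells.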

[4] abbreviates: agonist: CpG ODN 1826 0.5 ug/mL.

`CCN(CC)C(=O)Nc1ccc(OCC(O)CNC(C)(C)C)c(C(C)=O)c1` (stereo unspecified) [Prestw-1132]: the NF-kB reporter in test [1] (setting [4]) came out at 1.41 ± 0.08; in test [1] (agonist: LPS 0.1 ug/mL), 1.01 ± 0.062; in test [1] (agonist: MPLA […]) it was 1.16 ± 0.079. The IRF reporter in test [2] (agonist: 3'3'-cGAMP 10 ug/mL) amounted to 0.979 ± 0.059; in test [2] (agonist: LPS 0.1 ug/mL), 1.44 ± 0.15; in test [2] (agonist: MPLA […]), 1.29 ± 0.12. The viability score in test [3] was 0.997 (active).

With `O=C(COc1ccc2ccccc2c1)NCC#CCN1CCCCC1`, the NF-kB reporter is 0.854 ± 0.036 in test [1] (setting [4]), 0.981 ± 0.078 in test [1] (agonist: LPS 0.1 ug/mL) and 1.07 ± 0.064 in test [1] (agonist: MPLA […]). The IRF reporter came out at 1 ± 0.048 in test [2] (agonist: 3'3'-cGAMP 10 ug/mL), 1.27 ± 0.29 in test [2] (agonist: LPS 0.1 ug/mL) and 1.48 ± 0.49 in test [2] (agonist: MPLA […]). Further, in test [3], the viability score was 0.956 (active).

On to `CCOC(=O)C1=C(CC)NC2=C(C(=O)CCC2)C1c1ccccc1I` (stereo unspecified), for which the NF-kB reporter stood at 0.996 ± 0.11 in test [1] (setting [4]), 1.02 ± 0.13 in test [1] (agonist: LPS 0.1 ug/mL) and 0.982 ± 0.1 in test [1] (agonist: MPLA […]). Also, the values for the IRF reporter in test [2] (agonist: 3'3'-cGAMP 10 ug/mL), in test [2] (agonist: LPS 0.1 ug/mL) and in test [2] (agonist: MPLA […]) were 0.921 ± 0.032, 1.27 ± 0.16 and 1.05 ± 0.19, respectively. Further, the viability score in test [3] is 0.975 (active).

For the molecule `C=C(C)CSC1=C(C#N)C(c2ccccc2)CC(=O)N1` (stereo unspecified), the NF-kB reporter came out at 1.13 ± 0.091 in test [1] (setting [4]), 0.954 ± 0.071 in test [1] (agonist: LPS 0.1 ug/mL) and 0.951 ± 0.092 in test [1] (agonist: MPLA […]). Also, the IRF reporter in test [2] (agonist: 3'3'-cGAMP 10 ug/mL) came out at 0.772 ± 0.025; in test [2] (agonist: LPS 0.1 ug/mL), 1.03 ± 0.15; in test [2] (agonist: MPLA […]), 0.999 ± 0.17. For the same molecule, the viability score in test [3] is 1.01 (active).

With `Cc1ccc(OCCSc2nc3ccccc3c(=O)[nH]2)cc1C`, the NF-kB reporter was determined as 0.728 ± 0.2 in test [1] (setting [4]), 1.11 ± 0.13 in test [1] (agonist: LPS 0.1 ug/mL) and 1.02 ± 0.13 in test [1] (agonist: MPLA […]). The IRF reporter in test [2] (agonist: 3'3'-cGAMP 10 ug/mL) is 0.886 ± 0.025; in test [2] (agonist: LPS 0.1 ug/mL) it was 1.03 ± 0.22; in test [2] (agonist: MPLA […]), 1.19 ± 0.24. Besides, in test [3], the viability score was 0.818 (active).

As for `COc1ccc(NC(=O)c2cn(-c3cc(N4CCSCC4)ncn3)cn2)cc1`, the NF-kB reporter stood at 1.04 ± 0.058 in test [1] (setting [4]), 1.13 ± 0.091 in test [1] (agonist: LPS 0.1 ug/mL) and 0.939 ± 0.041 in test [1] (agonist: MPLA […]). The IRF reporter in test [2] (agonist: 3'3'-cGAMP 10 ug/mL) came to 1.03 ± 0.069; in test [2] (agonist: LPS 0.1 ug/mL) it was 1.13 ± 0.23; in test [2] (agonist: MPLA […]), 1.07 ± 0.33. In addition, the viability score in test [3] was 0.997 (active).

For `COc1ccc(S(=O)(=O)NC(C)C)c2ccccc12`, the NF-kB reporter was found to be 0.904 ± 0.09 in test [1] (setting [4]), 0.942 ± 0.084 in test [1] (agonist: LPS 0.1 ug/mL) and 1.06 ± 0.06 in test [1] (agonist: MPLA […]). The IRF reporter is 0.999 ± 0.074 in test [2] (agonist: 3'3'-cGAMP 10 ug/mL), 1.01 ± 0.13 in test [2] (agonist: LPS 0.1 ug/mL) and 1.08 ± 0.39 in test [2] (agonist: MPLA […]). In test [3], the viability score was 0.951 (active).

Take `O=C(Nc1cccnc1)c1ccc(OC2CCOCC2)nc1`: the NF-kB reporter in test [1] (setting [4]) came out at 1.08 ± 0.37; in test [1] (agonist: LPS 0.1 ug/mL) it was 0.97 ± 0.06; in test [1] (agonist: MPLA […]), 1 ± 0.063. Moreover, the IRF reporter in test [2] (agonist: 3'3'-cGAMP 10 ug/mL) was 0.912 ± 0.046; in test [2] (agonist: LPS 0.1 ug/mL) it was 1.05 ± 0.13; in test [2] (agonist: MPLA […]), 1.3 ± 0.14. Besides, the viability score in test [3] was 0.99 (active).

Take `CCOc1nc2cccc(C(=O)O)c2n1Cc1ccc(-c2ccccc2-c2nn[nH]n2)cc1`: the NF-kB reporter in test [1] (setting [4]) worked out at 1.09 ± 0.15; in test [1] (agonist: LPS 0.1 ug/mL), 1.17 ± 0.38; in test [1] (agonist: MPLA […]) it was 0.976 ± 0.054. In addition, the IRF reporter was 0.907 ± 0.069 in test [2] (agonist: 3'3'-cGAMP 10 ug/mL), 1.26 ± 0.31 in test [2] (agonist: LPS 0.1 ug/mL) and 0.98 ± 0.13 in test [2] (agonist: MPLA […]). The viability score in test [3] was 1.01 (active).

For `COc1cc2nccc(Oc3ccc(NC(=O)C4(C(=O)Nc5ccc(F)cc5)CC4)cc3)c2cc1OC.O=C(O)C[C@H](O)C(=O)O`, the NF-kB reporter turned out to be 0.56 ± 0.046 in test [1] (setting [4]), 0.51 ± 0.026 in test [1] (agonist: LPS 0.1 ug/mL) and 0.696 ± 0.019 in test [1] (agonist: MPLA […]). Also, the values for the IRF reporter in test [2] (agonist: 3'3'-cGAMP 10 ug/mL), in test [2] (agonist: LPS 0.1 ug/mL) and in test [2] (agonist: MPLA […]) were 0.103 ± 0.0071, 0.317 ± 0.031 and 0.337 ± 0.027, respectively. The viability score in test [3] is 0.842 (active).

Regarding `Cc1ccc(/C(=C\CN2CCCC2)c2ccccn2)cc1.Cl.O`, the NF-kB reporter in test [1] (setting [4]) turned out to be 0.96 ± 0.26; in test [1] (agonist: LPS 0.1 ug/mL), 1.11 ± 0.056; in test [1] (agonist: MPLA […]) it was 1.05 ± 0.073. Moreover, the IRF reporter was determined as 0.672 ± 0.03 in test [2] (agonist: 3'3'-cGAMP 10 ug/mL), 1.09 ± 0.13 in test [2] (agonist: LPS 0.1 ug/mL) and 1.31 ± 0.18 in test [2] (agonist: MPLA […]). Moreover, the viability score in test [3] was 0.553 (inactive).

Take `COc1ccc2c3c1O[C@H]1C[C@@H](O)C=C[C@@]31CCN(C)C2` [Prestw-588]: the NF-kB reporter was determined as 1.13 ± 0.077 in test [1] (setting [4]), 1.07 ± 0.091 in test [1] (agonist: LPS 0.1 ug/mL) and 0.95 ± 0.038 in test [1] (agonist: MPLA […]). In addition, the IRF reporter in test [2] (agonist: 3'3'-cGAMP 10 ug/mL) stood at 0.997 ± 0.056; in test [2] (agonist: LPS 0.1 ug/mL), 0.987 ± 0.046; in test [2] (agonist: MPLA […]), 0.923 ± 0.16. In addition, the viability score in test [3] is 0.998 (active).

Regarding `COc1cc(CNC2CCCc3ccccc32)cc(OC)c1OC` (stereo unspecified), the NF-kB reporter in test [1] (setting [4]) is 0.878 ± 0.074; in test [1] (agonist: LPS 0.1 ug/mL), 1.02 ± 0.095; in test [1] (agonist: MPLA […]) it was 0.982 ± 0.04. Also, the values for the IRF reporter in test [2] (agonist: 3'3'-cGAMP 10 ug/mL), in test [2] (agonist: LPS 0.1 ug/mL) and in test [2] (agonist: MPLA […]) were 0.865 ± 0.056, 1.05 ± 0.087 and 0.972 ± 0.15, respectively. In addition, the viability score in test [3] was 0.992 (active).
